This passage reports growth results from PubChem BioAssay (NCI).

The panel holds about 83,000 compounds, 20% with a hit somewhere; the sample as a whole holds those more often.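 The endpoint reported here, percent growth, reads 100 for growth as untreated, 0 for no net growth and -100 for all cells dead.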 A number with no mark means an inactive call. Activity calls are given as the source filed them. How the source made its calls: active means growth percent below 10; inactive means the rest.

The assay deals with HCT-116 colon. The assay is described as follows: NCI-60 one-dose screen, 48 h (100 = growth as untreated, 0 = no growth, -100 = all killed). As to conditions: 10 µM unless noted.
For `O=[N+]([O-])c1cccc(C2c3ccccc3Oc3ccccc32)c1`, the growth is 68.3%. Consider `CCCCCCCC(=O)SCC/C=C/[C@@H]1CC(=O)NCc2nc(cs2)C2=N[C@@](C)(CS2)C(=O)N[C@@H](C(C)C)C(=O)N1`, for which the growth was -30.3% (active). With `Cc1ccc(NC(=O)CN2CCOCC2)cc1Cl` the figure was 80.5%. On to `O=C(NOC1OC(CO)C(O)C(O)C1O)Nc1ccccc1` (stereo unspecified), for which the growth is 105%. The same measure for `C=C1C(=O)O[C@H]2[C@H]1CC/C(COC(=O)c1ccc(C#N)cc1)=C\CC[C@@]1(C)O[C@@H]21`: -60.3% (active); for `CN[C@@H](CCCNC(N)=NC/C=C(/C)CCC=C(C)C)C(=O)N(C)[C@@H](CCCNC(N)=NCC=C(C)C)C(=O)N[C@H](C)[C@H](OS(=O)(=O)O)c1ccc(OS(=O)(=O)O)c(COS(=O)(=O)O)c1`: 101%; for `C#CC(=O)/C=C/CCCCCCC#CC(=O)CCC(=O)C#CCCCCCC/C=C/C(=O)C#C`: -7.8% (active). With `C#C[C@@]1(O)[C@@H](CO)O[C@@H](n2cc(Br)c3c(Cl)ccnc32)[C@@H]1O`, the growth was 23.1%. The same measure for `COc1cc(C(=O)N2CCN(C(=O)c3cc(OC)c(OCc4ccccc4)cc3N)CC2)c(N)cc1OCc1ccccc1`: 104%; for `c1ccc(CNCCN(CCNCc2ccccn2)Cc2ccc3ccccc3c2)nc1`: -9.29% (active); for `O=C(O)c1ccc2nc(-c3ccc(OCCCCCOc4ccc(-c5nc6ccc(C(=O)O)cc6[nH]5)cc4)cc3)[nH]c2c1`: 88.6%. On to `COc1ccc(Cn2cc(COc3ccc4c5ccnc(C)c5n(CCCc5ccccc5)c4c3)nn2)cc1`, for which the growth was 51.5%. Consider `COc1ccc(Cl)cc1NC(=O)c1cc2c([nH]1)-c1nc(N)sc1CCC2`, for which the growth is 110%. As for `COc1cc2c(cc1OCCCCC(=O)Nc1ccc(-c3nc4ccccc4s3)cc1)N=C[C@@H]1CCCN1C2=O`, the growth was 5.56% (active).

Regarding `CC(C)(CCN=C(N)Nc1ccccn1)c1ccc(C(F)(F)F)cc1`, the growth was -45% (active). With `Cc1c(Cl)ccc2c(C(=O)Cl)cc(-c3ccccc3)nc12` the figure was 102%; with `Cn1c(I)c(C#C[Si](C)(C)C)c(=O)[nH]c1=O`, -43.1% (active); with `C#C[C@H](O)/C=C/CCCCCCC#C[C@H](O)CC[C@@H](O)C#CCCCCCC/C=C/[C@@H](O)C#C`, 57.3%. The same measure for `COc1ccc(-c2nn(-c3ccc(NC(=O)c4cc(C(F)(F)F)cc(C(F)(F)F)c4)cc3)cc2-c2ccncc2)cc1Cl`: 42.7%; for `COc1ccccc1C(OC(C)=O)OC(C)=O`: 95.7%; for `CCc1c(C)c2cc3c(c(C)c2oc1=O)OCC(=O)N3`: 52.7%. As for `CC(=O)Cc1cccnc1`, the growth is 81.6%. With `OCc1cn(-c2ccc(Cl)cc2)nc1-c1ccc(O)cc1` the figure was 96.9%; with `CC(=O)Nc1ccc(OC(=O)c2ccccc2O)cc1`, 114%; with `CC(C)CNCC(O)COc1ccc(C(C)(C)c2ccc(OCC(O)CNCC(C)C)cc2)cc1` (stereo unspecified), 0.347% (active).

Consider `CCCCCCCCCCCCCCCCCCNCc1ccc(Cl)cc1`, for which the growth is -74.5% (active). Turning to `Nc1nccc(=S)[nH]1`, the growth is 109%. On to `O=C(Nc1ccc(-n2ccc3c(NC(=O)c4ccccc4)ncnc32)cc1)Nc1cccc(Cl)c1Cl`, for which the growth was -25.4% (active). With `c1ccc2c(c1)Oc1cccnc1-n1nccc1-2` the figure was 104%; with `Nc1nc2ccc(CNc3ccc(C(=O)NC(CC(=O)O)C(=O)O)cc3)cc2c(=O)[nH]1` (stereo unspecified), 16.8%; with `COc1cc(-c2nc3ccccc3s2)ccc1OCc1nc2n(n1)S(=O)(=O)c1ccccc1N2C`, 66.1%. The same measure for `C=CC(C)(O)CCC1C(=C)CCC2C(C)(C)CCCC12C` (stereo unspecified): 107%; for `COc1ccc(-c2cc3ccc(N(C)C)cc3nc2N)c(F)c1`: 19.3%; for `O=C(Nc1ccc(-n2ccc3c(NC(=O)c4ccccc4)ncnc32)cc1)Nc1ccc(Cl)c(Cl)c1`: -82.8% (active). As for `N#Cc1c(N)nc2c(c1N)C(c1ccc(Cl)cc1)C1=C(CCCC1=O)N2c1sc2c(c1C#N)CCCC2` (stereo unspecified), the growth was 70.8%. In the case of `CCn1c(SC)nnc1-c1cc2c([nH]c3ccccc32)c(-c2cccc(O)c2)n1`, the growth was 13.2%.
